# Measured values as given in PubChem BioAssay (Tox21).
# “And” between values parts separate entries of the source, which are not always exact repeats. Equal entries are not always repeated. Inconclusive results are not listed. Where a call stands in place of a potency, no number is given. Values without a mark were called inactive. The source made the active and inactive calls. Calls follow the shape of the dose curve; as a rule, active = well fitted cell-killing curve with a large enough effect in the repeat runs; inconclusive = weak or mixed curves, or effect the other way; inactive = flat fitted curve, though single readings scatter.
# Key:
# [1] = cAMP Responsive Elements (CRE) small molecule antagonists, cell-based qHTS assay: qHTS cell viability counter screen (AID 2060913); also: nearly all actives have a fitted effect of over 40% in size
# In short: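 HEK293T CRE-bla, 2,000 cells/well, 18 h preincubation; cpd in DMSO + NKH477 0.25 uM final, 3 h 37 C/5% CO2; LiveBLAzer 2 h RT, then CellTiter-Glo 30 min RT, luminescence.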
# [2] = cAMP Responsive Elements (CRE) small molecule agonists, cell-based qHTS assay: qHTS cell viability counter screen (AID 2060914);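 also: viability read after 3 h of compound exposure; nearly all actives have a fitted effect of over 50% in size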
# In short: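 Cytotoxicity counter screen multiplexed with the CRE-bla reporter assay in HEK 293T cells: 3 h compound exposure at 37 °C, followed by CellTiter-Glo luminescence measured in the same wells.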
# Potency is read from the fitted curve at half-maximal effect.
Structure (SMILES),Potency [1],Potency [2],"viability change, negative = cytotoxic [1]","activity change, negative = cytotoxicity [2]"
CCC(C)c1cc([N+](=O)[O-])cc([N+](=O)[O-])c1O (stereo not given),inactive,inactive,,
Nc1cc(Cl)ccc1O,inactive,inactive,,
CCC1(c2ccccc2)C(=O)N=C(O)NC1=O (stereo not given),inactive,inactive,,
CCOC(=O)COc1cc(-c2nn(C)c(OC(F)F)c2Cl)c(F)cc1Cl,inactive,inactive,,
CC(Cc1ccc(O)cc1)NCC(O)c1cc(O)cc(O)c1 (stereo not given),inactive,inactive,,
CCCCN(CC)c1c([N+](=O)[O-])cc(C(F)(F)F)cc1[N+](=O)[O-],inactive,inactive,,
COc1ncc(F)c2nc(S(=O)(=O)Nc3c(F)cccc3F)nn12,inactive,inactive,,
CC[N+](CC)(CC)CC,inactive,inactive,,
CC(c1ccc(O)cc1)(c1ccc(O)cc1)c1ccc(O)cc1,inactive,inactive,,
O=[N+]([O-])c1cc(Cl)c(Cl)c(Cl)c1,inactive,inactive,,
CCOP(=S)(OCC)SCCS(=O)(=O)CC,inactive,inactive,,
CC(C)c1ccc(CO)cc1,inactive,inactive,,
O=C1C(=O)c2cccc3cccc1c23,inactive,inactive,,
C=CCOC(N)=O,inactive,inactive,,
O=Cc1ccccc1,inactive,inactive,,
c1ccc2c(c1)sc1ccccc12,inactive,inactive,,
COP(=S)(OC)SCn1nnc2ccccc2c1=O,inactive,inactive,,
CC(C)(C#N)C(C)(C)C#N,inactive,inactive,,
CC(O)CN1CCN(CC(=O)[O-])CCN(CC(=O)[O-])CCN(CC(=O)[O-])CC1.[Gd+3] (stereo not given),inactive,inactive,,
NCC(CC(=O)O)c1ccc(Cl)cc1 (stereo not given),,,-0.747% [at 0.349 µM],-9.73% [at 0.349 µM]
C[N+](C)(C)C,inactive,inactive,,
CN1CCc2cc(Cl)c(O)cc2[C@H]2c3ccccc3CC[C@@H]21,inactive,inactive,,
CC(C)(c1cc(Cl)c(O)c(Cl)c1)c1cc(Cl)c(O)c(Cl)c1,inactive,inactive,,
COC(=O)C(Cl)C(=O)OC,inactive,inactive,,

Structure (SMILES),Potency [1],Potency [2],"viability change, negative = cytotoxic [1]","activity change, negative = cytotoxicity [2]"
CCN(C(C)=O)c1cccc(-c2ccnc3c(C#N)cnn23)c1,inactive,inactive,,
Nc1nc(=S)[nH][nH]1,inactive,inactive,,
Cc1cc(O)ccc1Cl,inactive,inactive,,
O=C1C2CC=CCC2C(=O)N1SC(Cl)(Cl)Cl (stereo not given),inactive,inactive,,
CCCCCCCCOC(=O)c1ccccc1C(=O)OCCCCCCCC,inactive,inactive,,
O=c1[nH]oc2c1CCNC2,inactive,inactive,,
COCc1cnc(C2=NC(C)(C(C)C)C(=O)N2)c(C(=O)O)c1 (stereo not given),inactive,inactive,,
N#Cc1ccncc1,inactive,inactive,,
CC(C)=C[C@@H]1[C@@H](C(=O)OCc2coc(Cc3ccccc3)c2)C1(C)C,inactive,inactive,,
Oc1c(Br)cc(Br)cc1Br,inactive,inactive,,
NNC(=S)NN,inactive,inactive,,
N#CCCC(Br)(C#N)CBr (stereo not given),inactive,inactive,,
Clc1ccccc1-c1nnc(-c2ccccc2Cl)nn1,inactive,inactive,,
Nc1ccc(Cl)cc1,inactive,inactive,,
c1ccc2cc3c(cc2c1)-c1cccc2cccc-3c12,inactive,inactive,,
CCOC(=O)CCl,inactive,inactive,,
CCOP(=S)(Oc1ccc([N+](=O)[O-])cc1)c1ccccc1 (stereo not given),inactive,inactive,,
CNC(=O)Oc1ccc(N(C)C)c(C)c1,inactive,inactive,,
C[C@H]1[C@H](c2ccc(Cl)cc2)SC(=O)N1C(=O)NC1CCCCC1,inactive,inactive,,
C=C1C[C@@H]2[C@H](CC[C@]3(C)C(=O)CC[C@@H]23)[C@@]2(C)C=CC(=O)C=C12,inactive,inactive,,
O=C(O)CBr,inactive,inactive,,
Nc1nc(N)nc(N)n1,inactive,inactive,,
O=C(Cc1ccccc1)c1ccccc1,inactive,inactive,,
CCSC(=O)Cl,inactive,inactive,,

Structure (SMILES),Potency [1],Potency [2],"viability change, negative = cytotoxic [1]","activity change, negative = cytotoxicity [2]"
CCCCCCCCCCCC(=O)O,inactive,inactive,,
Clc1ccc(Oc2ccccc2)cc1,inactive,inactive,,
CCC(Br)(CC)C(=O)NC(N)=O,inactive,inactive,,
O=[N+]([O-])c1cc(Cl)ccc1Cl,inactive,inactive,,
CC(C)NCC(O)c1ccc([N+](=O)[O-])cc1 (stereo not given),inactive,inactive,,
Cc1ccc2c(c1N)C(=O)c1ccccc1C2=O,inactive,inactive,,
CC(C)(C)C(=O)C(Oc1ccc(Cl)cc1)n1cncn1 (stereo not given),inactive,inactive,,
O=C(O)C1C(C(=O)O)C2(Cl)C(Cl)=C(Cl)C1(Cl)C2(Cl)Cl (stereo not given),inactive,inactive,,
CC1CCCCC1NC(=O)Nc1ccccc1 (stereo not given),inactive,inactive,,
COc1cccc([C@@]2(O)CCCC[C@@H]2CN(C)C)c1,inactive,inactive,,
O=NN1CCOCC1,inactive,inactive,,
O=C(NCO)NCO,inactive,inactive,,
CCCCCCn1cc[n+](C)c1,inactive,inactive,,
Cc1ccc(CCl)cc1,inactive,inactive,,
C[C@H]1CCC[C@H](O)CCCCCc2cc(O)cc(O)c2C(=O)O1,inactive,inactive,,
CC1CN1 (stereo not given),inactive,inactive,,
NNC(N)=S,inactive,inactive,,
COc1ccc(C=O)cc1,inactive,inactive,,
COC(=O)c1ccccc1S(=O)(=O)NC(=O)Nc1nc(C)nc(OC)n1,inactive,inactive,,
C[N+]1(CCC(C(N)=O)(c2ccccc2)c2ccccc2)CCCCC1,inactive,inactive,,
[O-][Cl+3]([O-])([O-])O,inactive,inactive,,
c1ccc2c(c1)cc1ccc3cccc4ccc2c1c34,inactive,inactive,,
CCCCCCBr,inactive,inactive,,
O=[N+]([O-])c1cccc2ccccc12,inactive,inactive,,

Structure (SMILES),Potency [1],Potency [2],"viability change, negative = cytotoxic [1]","activity change, negative = cytotoxicity [2]"
CCC/C=N/O,inactive,inactive,,
CCCCOCCOC(C)=O,inactive,inactive,,
CCCCCCI,inactive,inactive,,
Clc1ccc(CO/N=C(\Cn2ccnc2)c2ccc(Cl)cc2Cl)c(Cl)c1,inactive,inactive,,
CS/C(C)=N/OC(=O)N(C)SN(C)C(=O)O/N=C(\C)SC,inactive,inactive,,
CCC[N+](=O)[O-],inactive,inactive,,
C#CC(O)(C=CCl)CC (stereo not given),inactive,inactive,,
C=CCBr,inactive,inactive,,
CCCCSP(=O)(SCCCC)SCCCC,inactive,inactive,,
CC(Cc1ccccc1)N(C)Cc1ccco1 (stereo not given),inactive,inactive,,
C=CC(=O)OCC,inactive,inactive,,
CCCCCCCCn1sccc1=O,54.6 µM (active) and 64.1 µM (active),43.4 µM (active),,
O=C(Cl)C(Cl)Cl,inactive,inactive,,
COc1cc(CC(C)N)c(OC)cc1Br (stereo not given),inactive,inactive,,
O=S(=O)(c1ccccc1)c1ccccc1,inactive,inactive,,
N#CCc1ccccc1,inactive,inactive,,
C=CC1(C)OC(=O)N(c2cc(Cl)cc(Cl)c2)C1=O (stereo not given),inactive,inactive,,
N#CN=C1SCCN1Cc1ccc(Cl)nc1,inactive,inactive,,
COc1cc(N)c(Cl)cc1C(=O)NC1CN2CCC1CC2 (stereo not given),inactive,inactive,,
COC(=O)c1ccccc1C(=O)OC,inactive,inactive,,
N#Cc1cccnc1,inactive,inactive,,
CNC(=O)N(C)c1nnc(C(C)(C)C)s1,inactive,inactive,,
CC(=O)[O][Hg][c]1ccccc1,12.1 µM (active) and 12.2 µM (active) and 16.8 µM (active),10.8 µM (active) and 13.7 µM (active),,
CCOCCOC(C)=O,inactive,inactive,,

Structure (SMILES),Potency [1],Potency [2],"viability change, negative = cytotoxic [1]","activity change, negative = cytotoxicity [2]"
O=C(O)C(Br)Br,inactive,inactive,,
COP(=S)(OC)Oc1ccc([N+](=O)[O-])c(C)c1,inactive,inactive,,
CCN(CC)C(C)C(=O)c1ccccc1 (stereo not given),inactive,inactive,,
O=C(O)C(Cl)Cl,inactive,inactive,,
C=CC(=O)[O][Sn]([CH2]CCC)([CH2]CCC)[CH2]CCC,8.63 µM (active),6.86 µM (active),,
COP(=S)(OC)Oc1c(Cl)cc(C)cc1Cl,inactive,inactive,,
CCCCCCC1CCOC1=O (stereo not given),inactive,inactive,,
NNC(N)=O,inactive,inactive,,
Clc1ccc(C2(Cn3cncn3)CC(Br)CO2)c(Cl)c1 (stereo not given),inactive,inactive,,
CCOC(=O)C(Cl)C(C)=O (stereo not given),inactive,inactive,,
Oc1ccccc1Cl,inactive,inactive,,
C=CC=O,inactive,inactive,,
O=c1ccc(=O)[nH][nH]1,inactive,inactive,,
C#CCOC(=O)/C=C(C)/C=C/CC(C)CCCC(C)C (stereo not given),inactive,inactive,,
CC(=O)[C@H]1CC[C@H]2[C@@H]3CC[C@H]4C[C@H](O)CC[C@]4(C)[C@H]3C(=O)C[C@]12C,inactive,inactive,,
C=CCC1(C(C)CC)C(=O)NC(=O)NC1=O (stereo not given),inactive,inactive,,
CC(C)(C)c1ccccc1O,inactive,inactive,,
C[C@H](N)C(=O)c1ccccc1,inactive,inactive,,
N#Cc1cc([N+](=O)[O-])ccc1N,inactive,inactive,,
CN(C)c1ccc(N=Nc2ccccc2)cc1,inactive,inactive,,
O=C(NC(=O)c1c(F)cccc1F)Nc1ccc(Oc2ccc(C(F)(F)F)cc2Cl)cc1F,inactive,inactive,,
Cc1nnc2n1-c1sc(CCc3ccc(CC(C)C)cc3)cc1C(c1ccccc1Cl)=NC2C (stereo not given),inactive,inactive,,
O=S(=O)(c1ccc(O)cc1)c1ccc(O)cc1,inactive,inactive,,
CCN(CC)c1nc(C)cc(OP(=S)(OC)OC)n1,inactive,inactive,,
